Bioassay records as filed in PubChem BioAssay.
TrxR1 inh = qHTS Assay for Inhibitors of Mammalian Selenoprotein Thioredoxin Reductase 1 (TrxR1): qHTS. Thioredoxin reductase 1, cytoplasmic (Rattus norvegicus), O89049. recombinant rTrxR1, NADPH fluorescence consumption, selenite substrate. Potency, µM (titrated, usually from 114 µM), for inactives: at the top dose activity change, negative = inhibition, most hits filed as inhibitors. 1% of 390,000 active. AID 588453, 2011; also: potency is read from the fitted curve at half-maximal effect; nearly all actives have a fitted effect of over 65% in size
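Rat TrxR1 (90 nM in the dispensed reagent) was pre-reduced with 400 uM NADPH for 5 min at room temperature, then incubated with compound for 15 min. After 400 uM selenite was added, NADPH fluorescence (Ex 340/Em 450 nm) was followed for 8 min.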
FBPA coupling cs = qHTS Assay for Inhibitors of Fructose-1,6-bisphosphate Aldolase from Giardia Lamblia: Coupling assay counterscreen; coupling enzyme system counterscreen, AmpLite Red fluorescence; activity change, negative = inhibition, % at 58.2 µM, hits read low; 0.67% of 290,000 active; AID 2472, 2010; in the data active = activity change below about -30%
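Coupling enzymes only (glyceraldehyde-3-phosphate) + compound, at 57.5 uM final, 10 min RT; add substrate/coupling/AmpLite Red mix, 20 min RT; fluorescence ex 525/em 598 nm. Actives flag coupling-system interference.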
Giardia kill = Small Molecules that selectively kill Giardia lamblia: qHTS; Giardia lamblia trophozoite viability; activity change, % at 7.66 µM, hits read low; 0.15% of 340,000 active; in the data active = activity change below about -80%; inconclusive = between about -30% and that limit;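 also: parasites exposed to compound for two days anaerobically before the ATP read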
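Luminescence from cellular ATP indicates surviving trophozoites (100 cells/well) following 48 hrs anaerobic compound treatment at 37 deg C; signal develops 15-30 min at room temperature.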
TrxR1 substrate = qHTS Assay for Substrates of Mammalian Selenoprotein Thioredoxin Reductase 1 (TrxR1): qHTS; Thioredoxin reductase 1, cytoplasmic (Rattus norvegicus), O89049; purified TrxR1 substrate turnover, NADPH consumption readout; Potency, µM (highest dose often 114 µM), inactives show at the top dose activity change, negative = substrate turnover; 0.01% of 390,000 active; also: potency is read from the fitted curve at half-maximal effect; nearly all actives have a fitted effect of over 50% in size
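Rat TrxR1, dispensed at 90 nM, was prereduced with 400 uM NADPH (final) for 5 min at ~22 deg C, then incubated with compound 15 min before 400 uM selenite. A first-read NADPH fluorescence drop versus no-compound background flagged substrates.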
GALK inh = qHTS Assay for Inhibitors of Human Galactokinase (GALK) | P51570 | Purified GALK, Kinase-Glo residual ATP luminescence | Potency, µM (doses to about 57.5 µM), inactives show top-dose activity change, negative = inhibition, hits mostly inhibitors | 0.007% of 270,000 active; also: potency is read from the fitted curve at half-maximal effect
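Human GALK (5 nM) with 35 uM ATP and 100 uM galactose in 20 mM HEPES pH 8.0, 5 mM MgCl2, 60 mM NaCl, 1 mM DTT, 0.01% BSA. After 1 h at room temperature, leftover ATP was read by Kinase-Glo Plus luminescence.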
PI4K2A block = qHTS for small molecular inhibitors of PI4K2A; 0.13% of 420,000 active; Phosphatidylinositol 4-kinase type 2-alpha (Homo sapiens), Q9BTU6; purified PI4K2A, ADP-Glo luminescence, 1 h; hits give low values; activity change, negative = inhibition, % at 76.9 µM; AID 1346378, 2018; in the data active = activity change below about -50%; inconclusive = mostly about -30% to -49%;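 also: -100% = wells without enzyme as full effect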
Target sequence (Q9BTU6 whole entry, looked up): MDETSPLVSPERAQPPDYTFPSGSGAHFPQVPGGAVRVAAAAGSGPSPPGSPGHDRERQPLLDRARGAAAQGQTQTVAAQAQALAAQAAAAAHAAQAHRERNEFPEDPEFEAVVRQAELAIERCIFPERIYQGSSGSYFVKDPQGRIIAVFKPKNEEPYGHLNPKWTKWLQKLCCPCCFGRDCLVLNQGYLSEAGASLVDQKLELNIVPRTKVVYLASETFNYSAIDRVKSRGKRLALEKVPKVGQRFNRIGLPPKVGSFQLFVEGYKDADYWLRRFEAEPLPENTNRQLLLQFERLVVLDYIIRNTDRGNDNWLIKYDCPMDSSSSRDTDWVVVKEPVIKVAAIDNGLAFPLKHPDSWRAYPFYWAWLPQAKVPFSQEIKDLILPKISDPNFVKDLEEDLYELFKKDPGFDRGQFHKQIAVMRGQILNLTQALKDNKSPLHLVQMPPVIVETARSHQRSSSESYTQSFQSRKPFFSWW
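Compounds are screened against recombinant PI4K2A using PI as substrate and ATP, the latter dispensed at 300 microM. Reactions run one hour at ambient temperature before ADP-Glo detection; full inhibition defined by wells lacking enzyme.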
Active calls of the source: *; i = inactive; u = inconclusive; x = no result given; ! = not active in a repeat; [ ] = another dose, or the depositor's remark. Only some compounds are listed: those with a hit (about 1.5% of all), similar ones and a draw of the others. Unless noted, calls follow the shape of the dose curve; as a rule, active = well fitted curve in the direction sought with a large enough effect; inconclusive = small, poorly fitted or top-dose-only effect, or another doubt; inactive = no such curve, though single readings can be large; an effect the other way counts as inactive or inconclusive. Unless noted, % is scaled to controls: 0 for no effect and ±100 for the full control effect.

SMILES	TrxR1 inh	FBPA coupling cs	Giardia kill	TrxR1 substrate	GALK inh	PI4K2A block
COc1ccc(C(=O)O)cc1OC	10%	0	13	4%	x	-1
c1cc[n+]2c(c1)-c1cccc[n+]1CC2	x	-35*	x	x	x	x
Cc1cc(C)n(-c2ccc(NN=C(C#N)C#N)cc2)n1	u	4	5	-11%	-2%	-10
COc1ccc(N2C(=O)NC(=O)/C(=C/c3ccc([N+](=O)[O-])s3)C2=O)cc1	40µM*	-4	-5	-14%	8%	u
O=C1NO[C@@H]2CN[C@@H](C(=O)O)[C@H]12	x	3	x	x	x	x
CC(C)C1C(=O)N2CCCC2[C@]2(O)O[C@@](NC(=O)[C@@H]3C=C4c5cccc6[nH]cc(c56)C[C@H]4N(C)C3)(C(C)C)C(=O)N12 (stereo partly drawn)	x	-34*	x	x	x	x
N#CC(C#N)=Cc1ccc(N2CCOCC2)cc1	71µM*	-4	-11	-9%	-1%	20
OC(c1ccc(Cl)cc1)(c1cncnc1)c1ccccc1Cl (stereo not drawn)	x	-2	x	x	x	x
O=C(c1ccc(CS(=O)(=O)c2ccccc2)o1)N1CCC2(CC1)OCCO2	28µM*	-5	23	4%[57.1 µM]	0%	0
CN1CC[C@]2(C)c3cc(O)ccc3N(C)[C@@H]12	x	-69*	x	x	x	x
C[C@@H]1O[C@@H](O[C@H]2CC[C@@H](O[C@H]3[C@H](O)C[C@H](c4ccc5c(c4O)C(=O)C4=C(C5=O)[C@@]5(O)C(=O)C[C@](C)(O[C@H]6CC[C@H](O[C@H]7C=CC(=O)[C@H](C)O7)[C@H](C)O6)C[C@@]5(O)C=C4)O[C@@H]3C)O[C@H]2C)C=CC1=O	x	-74*	x	x	x	x
C[C@]12Cc3cn[nH]c3C[C@@H]1CC[C@@H]1[C@@H]2CC[C@@]2(C)[C@H]1CC[C@]2(C)O	x	x	x	x	x	2
Nc1c(C(=O)NCc2ccco2)c2nc3ccccc3nc2n1Cc1ccccc1	u	-28	8	57%	x	-6
CCc1ccc(N2C(=O)NC(=O)/C(=C/c3cccn3CCOc3ccc(C)cc3)C2=O)cc1	-20%	3	18	-5%	-7%	-10
COCCN(C(=O)CCl)c1c(C)cccc1C	x	0	x	x	x	x
NC(=O)C1=CN(C2OC(COP(=O)(O)OP(=O)(O)OC[C@H]3O[C@@H](n4cnc5c(N)ncnc54)[C@H](OP(=O)(O)O)[C@@H]3O)C(O)C2O)C=CC1 (stereo partly drawn)	22%[57.1 µM]	x	x	12%[57.1 µM]	x	-1
CNC(C)Cc1ccc2c(c1)OCO2 (stereo not drawn)	x	x	x	x	x	i
O=C1NC(=O)N(Cc2ccc(F)cc2)C(=O)/C1=C\c1ccc(N2CCCC2)cc1	-71%	0	-5	9%[57.1 µM]	-8%	-15
CCOc1ccc(N2C(=O)NC(=O)/C(=C\c3cc(OC)c(OC)cc3[N+](=O)[O-])C2=O)cc1	11µM*	-3	16	9%[57.1 µM]	1%	-22
COC(=O)c1nc(-c2ccc3c(n2)C(=O)C(N)=C(OC)C3=O)c(N)c(-c2ccc(OC)c(OC)c2O)c1C	6%	-37*	u	-6%	u	-19
COC(/C(C)=C/C=C/C(C)=C/c1coc(C)n1)C(C)C1CC(O)C2(C)OC2C=CC(C)C2CC(CC(=O)O2)CC2OC2C(=O)O1 (stereo not drawn)	10µM*	x	u	1%	x	-4
CC(=O)NCC(N)C(=O)c1ccc(Cl)c(Cl)c1 (stereo not drawn)	11%	x	x	9%	x	x
O=C(c1ccc(CS(=O)(=O)c2ccc(Br)cc2)o1)N1CCC2(CC1)OCCO2	7%	1	-12	2%	0%	7
CC(C(O)c1ccccc1)N(C)C/C=C/c1ccccc1 (stereo not drawn)	x	x	x	x	x	3
CCOC(=O)c1cc(CC)sc1/N=C/C1C(=O)NC(=S)NC1=O	8.9µM*	-39*	-6	-1%	9%	-10
SMILES	TrxR1 inh	FBPA coupling cs	Giardia kill	TrxR1 substrate	GALK inh	PI4K2A block
COc1ccccc1N1C(=O)NC(=O)/C(=C/c2ccc3c4c(cccc24)CC3)C1=O	8.9µM*	-3	13	83%	-1%	-6
COc1cc2c(cc1OC)-c1c3c(cc4c1[C@@H](C2)N(C)CC4)OCO3	0%[57.1 µM]	-29	0	10%	x	-20
O=C1c2ccccc2C(=O)c2ccccc21	x	1	x	x	x	i
N[C@@H](Cc1cc(I)c(O)c(I)c1)C(=O)O	13µM*	1	-6	-3%	x	-2
Cc1cccc(OCCn2cccc2/C=C2/C(=O)NC(=O)N(Cc3ccco3)C2=O)c1	35µM*	1	-7	-4%	1%	-21
CCc1ccc(N2C(=O)NC(=O)/C(=C/c3cccn3CCOc3ccc(C(C)CC)cc3)C2=O)cc1 (stereo not drawn)	-18%	6	8	-2%	-4%	-16
CCCCCC1C(=O)O[C@H](C)[C@@H](NC(=O)c2cccc(NC=O)c2O)C(=O)OC(C)C1OC(=O)CC(C)C (stereo partly drawn)	x	3	x	x	x	x
C=CCN1CCc2cccc3c2[C@H]1Cc1ccc(O)c(O)c1-3	20µM*	-18	-1	18%[57.1 µM]	-2%	-4
Oc1ccc2c(c1)[C@@]13CCCCC1[C@@H](C2)N(CC1CCC1)CC3 (stereo partly drawn)	x	-1	x	x	x	x
COc1cc2nc(N3CCCN(C)CC3)nc(N(C)C3CCN(C)CC3)c2cc1OC	u	x	x	90%	x	x
CN1C(=O)/C(=C/c2cccn2-c2ccc3ccccc3c2)C(=O)NC1=S	u	-10	-3	-7%	-1%	-61*
COc1cc2c(cc1O)C[C@H]1NCCc3cc4c(c-2c31)OCO4	0%	-31*	3	36%	x	-13
O=C1/C(=C/c2ccc(N(CCCl)CCCl)cc2)Cc2ccccc21	2%	x	x	-1%	x	x
COc1c(C=C2C(=O)NC(=O)NC2=O)c(CCN(C)C(=O)c2ccccc2)cc2c1OCO2	18µM*	2	-8	-1%	x	-16
C/C(=N\Nc1cccc2ccccc12)c1c(O)n(Cc2ccccc2)c(=O)[nH]c1=O	45µM*	-18	-11	3%	0%	-7
CC(Cc1ccccc1)N(C)Cc1ccco1 (stereo not drawn)	x	x	x	x	x	-1
CN1C(=O)C(=Cc2ccccc2OS(=O)(=O)c2ccccc2)C(=O)N(C)C1=O	28µM*	-4	21	-2%	1%	-11
CC(C)(N)Cc1ccccc1Cl	x	x	x	x	x	1
O=C(CCl)Nc1nccs1	13µM*	7	29	0%	x	6
Cn1c(O)c(C(c2ccncc2)c2c(O)n(C)c(=S)n(C)c2=O)c(=O)n(C)c1=S	7.9µM*	3	15	-9%	-3%	-11
COc1cccc(N2C(=O)NC(=O)/C(=C/c3ccc4c(c3)Cc3ccccc3-4)C2=O)c1	14µM*	3	3	14%	6%	-18
